Assay [1] in a line: qHTS assay for small molecule agonists of the p53 signaling pathway (AID 651631; calls by dose curve; further: nearly all actives have a fitted effect of over 15% in size; further: potency means the concentration at half of the fitted maximal effect). The method in brief:
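Beta-lactamase reporter activity under p53 response elements was quantified in HCT-116 cells by FRET fluorescence, following 16 h incubation with test compounds at 37 °C and 2 h substrate development at room temperature.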
A general note: Quantitative high-throughput screening tests each substance at several concentrations.

Assay [2] can be described thus: qHTS assay for small molecules that induce genotoxicity in human embryonic kidney cells expressing luciferase-tagged ATAD5 (AID 651632). Further: nearly all actives have a fitted effect of over 15% in size. Further: potency means the concentration at half of the fitted maximal effect. The method in brief:
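Concentration-response screen for ATAD5 upregulation in HEK293T luciferase reporter cells; 16 hr treatment at 37C, then luminescence after 30 min with Amplite at room temperature.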

Assay [3] is described as follows: qHTS assay for small molecule agonists of the p53 signaling pathway - cell viability (AID 651633; calls by dose curve;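 further: p53RE-bla HCT reporter cells with a stable beta-lactamase p53 reporter; series mostly up to about 83 µM; nearly all actives have a fitted effect of over 30% in size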). The method in brief: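 p53RE-bla cells, seeded at 4,000 per well and rested 5 h at 37 C/5% CO2, received compounds in DMSO for 16 h at 37 C. CellTiter-Glo was then added, and luminescence was read after 30 min at room temperature to gauge cytotoxicity.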
Assay [4] in a line: qHTS assay for small molecules that induce genotoxicity in human embryonic kidney cells expressing luciferase-tagged ATAD5 - cell viability (AID 651634; calls by dose curve; further: nearly all actives have a fitted effect of over 25% in size). Summed up: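 15.5 hr compound or vehicle exposure of HEK293T cells expressing luciferase-tagged ATAD5 at 37C; live-cell protease activity is read by fluorescence after 30 min of CellTiter-Fluor.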
Assay [5] can be described thus: qHTS assay for small molecule disruptors of the mitochondrial membrane potential - cell viability (AID 720634; calls by dose curve;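 further: human HepG2 liver cancer cells; series mostly up to about 83 µM; nearly all actives have a fitted effect of over 20% in size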). Summed up:
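In this qHTS format, HepG2 cells plated overnight were pinned with compound, incubated 1 hr, and assayed for ATP luminescence with CellTiter-Glo after m-MPI dye addition.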

Assay [6] in a line: qHTS assay for small molecule disruptors of the mitochondrial membrane potential (AID 720635). Further: potency means the concentration at half of the fitted maximal effect. The method in brief: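 HepG2 cells (2,000/well) attached overnight at 37C, then took compound for 1 hr at 37C, 5% CO2. Mito-MPS dye was added for 30 min; fluorescence was read at 490/535 nm (monomers) and 540/590 nm (aggregates).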
Assay [7] is described as follows: qHTS assay to test for compound auto fluorescence at 590 nm (red) in HepG2 cells (AID 720674). Summed up:
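Intrinsic compound fluorescence in the red window (Ex/Em 540/590 nm) is measured in attached HepG2 cells exposed for 1 hr, DMSO vehicle as baseline, benchmarked to Rose Bengal sodium.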

Assay [8] can be described thus: qHTS assay to test for compound auto fluorescence at 535 nm (green) in HepG2 cells (AID 720675).
A short description of assay [9]: qHTS assay to test for compound auto fluorescence at 460 nm (blue) in HEK293 cells (AID 720678). Summed up: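 Measured: blue fluorescence (Ex 405/Em 460 nm) of compound-treated HEK293 cells, incubated overnight at 37C with 5% CO2 and scaled to triamterene equivalents.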
Assay [10] in a line: qHTS assay to test for compound auto fluorescence at 590 nm (red) in HEK293 cells (AID 720679). Summed up: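 Using HEK293 cells at 2,000 per well, the screen added 23 nL of each compound after cell attachment and incubated overnight (37C, 5% CO2). The plate reader then captured red-label fluorescence, Ex/Em 540/590nm.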

Where “and” joins values, the source holds several entries; their conditions need not be identical. Identical values can stand only once. Values without a mark were called inactive. Inconclusive results are not listed. Calls of active or inactive are those of the source. Unless noted, the call rests on the fitted dose curve; in most records, active means well fitted curve in the direction sought with a large enough effect in the repeat runs; inconclusive means weak or mixed curves; inactive means no such curve, though single readings can be large; an effect the other way counts as inactive or inconclusive.

These results are taken from PubChem BioAssay (Tox21).
On the % scale 0 is the no-effect control and ±100 the full control effect.

On to `O=C(CCCCCCC(=O)Nc1ccccc1)NO`, for which the Potency in assay [1] was 750 nM (active) and 668 nM (active); in [2], 2.11 µM (active) and 1.68 µM (active). Besides, the Potency entry in [3], in [4], in assay [5], in assay [6] and in [9] was “inactive” throughout. The result in [7], in [8] and in assay [10] was inactive.
As for `CCCCCCCCCCCC[N+](C)(C)CCCS(=O)(=O)[O-]`, the Potency result in assay [1], in assay [2], in [3], in [4], in [5] and in assay [6] was “inactive” throughout. Further, in assay [9], the Potency result was “inactive”. For the same molecule, the result in assay [7] and in assay [8] was inactive.
`C[Si](NC1CCCCC1)(NC1CCCCC1)NC1CCCCC1`: the Potency entry in [1], in assay [2], in assay [3], in [4], in assay [5] and in assay [6] was “inactive” throughout. For the same molecule, the Potency entry in assay [9] was “inactive”. Besides, the molecule was called inactive in assay [7], in assay [8] and in assay [10].
`CCCOC(=O)c1ccc(N)cc1`: the Potency entry in assay [1], in assay [2], in assay [3], in [4], in assay [5] and in assay [6] was “inactive” in each case. The Potency entry in assay [9] is “inactive”. The result in assay [7], in [8] and in [10] was inactive.
As to `C/C=C(\C)C(=O)OCCC(C)CCC=C(C)C` (stereo not drawn), the Potency entry in assay [1], in [2], in assay [3], in [4], in [5] and in [6] was “inactive” throughout. Also, in assay [9], the Potency entry was “inactive”. In addition, the call in assay [7], in assay [8] and in [10] was inactive.
In the case of `CC(C)CCCC(=O)O`, the Potency entry in [1], in assay [2], in [3], in assay [4], in [5] and in assay [6] was “inactive” each time. For the same molecule, the Potency entry in assay [9] was “inactive”. The result in assay [7] and in assay [8] was inactive.
Turning to `OCCSc1ccccc1`, the Potency result in [1], in assay [2], in assay [3], in assay [4], in assay [5] and in assay [6] was “inactive” throughout. Further, in assay [9], the Potency result is “inactive”. Moreover, the outcome in [7], in assay [8] and in assay [10] was inactive.
On to `CCOC(=O)/C=C/C(=O)O`, for which the Potency result in [1], in [2], in assay [3], in assay [4], in [5] and in assay [6] was “inactive” each time. In addition, in [9], the Potency result was “inactive”. Besides, the molecule was classed as inactive in assay [7], in [8] and in assay [10].
For the molecule `O=C1OCCN1/N=C/c1ccc([N+](=O)[O-])o1`, the Potency entry in assay [1], in assay [2], in [3], in assay [4], in assay [5] and in [6] was “inactive” in each case. In addition, the Potency result in assay [9] was “inactive”. Further, the result in assay [7], in assay [8] and in assay [10] was inactive.
With `NCC1CCCC(CN)C1` (stereo not drawn), the Potency entry in [1], in [2], in assay [3], in assay [4], in [5] and in assay [6] was “inactive” in each case. The Potency result in assay [9] is “inactive”. For the same molecule, the call in assay [7], in assay [8] and in [10] was inactive.
For the molecule `CCOC(=O)[C@@H](C)Oc1ccc(Oc2nc3ccc(Cl)cc3o2)cc1`, the Potency result in assay [1], in assay [2], in assay [3], in assay [4], in assay [5] and in assay [6] was “inactive” in each case. Moreover, the Potency entry in assay [9] is “inactive”. In addition, the molecule was called inactive in assay [7] and in assay [8].
Consider `CCCCCCCCCOC(C)=O`, for which the Potency result in [1], in assay [2], in [3], in [4], in assay [5] and in [6] was “inactive” in each case. The Potency result in assay [9] is “inactive”. In addition, the molecule was called inactive in assay [8] and in [10].
`Fc1c(F)c(F)c(Br)c(F)c1F`: the Potency entry in assay [1], in assay [2], in assay [3], in [4], in [5] and in [6] was “inactive” in each case. In addition, in assay [9], the Potency result is “inactive”. Besides, the outcome in assay [7], in [8] and in assay [10] was inactive.
As to `COc1ccc(CCC(=O)c2c(O)cc(O[C@@H]3O[C@H](CO)[C@@H](O)[C@H](O)[C@H]3O[C@@H]3O[C@@H](C)[C@H](O)[C@@H](O)[C@H]3O)cc2O)cc1O`, the Potency entry in assay [1], in assay [2], in assay [3], in assay [4], in assay [5] and in assay [6] was “inactive” in each case. Further, in [9], the Potency entry is “inactive”. Moreover, the molecule was called inactive in [7], in assay [8] and in assay [10].
`CC(=O)CC(c1ccc([N+](=O)[O-])cc1)c1c(O)c2ccccc2oc1=O` (stereo not drawn): the Potency entry in [1], in assay [2], in assay [3], in assay [4] and in assay [5] was “inactive” each time. Moreover, the Potency in [6] is 7.17 µM (active). Further, in assay [7], the fluorescence, relative to Rose Bengal is -0.182% [at 18.6 µM]. Moreover, in assay [8], the fluorescence, % of fluorescein control is 0.0036% [at 18.6 µM]. The fluorescence, % of triamterene in assay [9] was -0.0105% [at 18.6 µM]. Besides, the fluorescence, % of fluorescent control in assay [10] was 0.088% [at 18.6 µM].
For the molecule `COc1ccc(C(=O)c2cccc(O)c2)c(OC)c1`, the Potency result in assay [1], in assay [2], in [3], in assay [4], in assay [5] and in assay [9] was “inactive” each time. In addition, the Potency in assay [6] is 30.6 µM (active). The outcome in assay [7], in [8] and in [10] was inactive.
Take `CC(CCO)CCc1ccccc1` (stereo not drawn): the Potency entry in [1], in [2], in assay [3], in [4], in [5] and in [6] was “inactive” throughout. Moreover, in assay [9], the Potency result is “inactive”. Also, the result in assay [7], in assay [8] and in assay [10] was inactive.
For the molecule `CCOC(=O)CC(=O)C(=O)OCC`, the Potency entry in assay [1], in assay [2], in assay [3], in [4], in [5] and in [6] was “inactive” each time. Further, in assay [9], the Potency entry is “inactive”. The outcome in assay [7], in assay [8] and in [10] was inactive.
Take `CN1CCCN=C1/C=C/c1cccs1`: the Potency result in [1], in assay [2], in assay [3], in [4], in [5] and in [6] was “inactive” each time. In assay [9], the Potency entry was “inactive”. Besides, the result in assay [7] and in [8] was inactive.
Turning to `Cc1ccc(S)cc1`, the Potency result in assay [1], in [2], in assay [3], in assay [4], in assay [5] and in [6] was “inactive” in each case. In addition, the Potency entry in [9] is “inactive”. Besides, the molecule was classed as inactive in [7], in assay [8] and in assay [10].
Turning to `C[Si]1(C)O[Si](C)(C)O[Si](C)(C)O1`, the Potency result in assay [1], in [2], in assay [3], in assay [4], in assay [5] and in assay [6] was “inactive” in each case. Further, the Potency result in assay [9] is “inactive”. Moreover, the molecule was called inactive in [8].
As for `C[N+](C)(C)CCOC(N)=O`, the Potency entry in assay [1], in assay [2], in assay [3], in assay [4], in assay [5] and in assay [6] was “inactive” in each case. Further, in assay [9], the Potency entry is “inactive”. The result in [7], in [8] and in assay [10] was inactive.
